B1: ENSMUSG00000031028.526|Tub (ssRNA)
RNA: GGGAGUUCUACAGUCCGACGAUCGCUUCGAUAUCCGCAUGCUACUUUCUCUUUUAUGGAAAUGGCAGGUCUAUUUGCCUCAAACGUUAUGUAGAAGUAGUUCUAAGUUUAACAAGCAAUAGAGAUGACUGCUUAGCUAGGAUCUGCAGGGAGCUCUGCUCUGCAAGCACAACACCUGUCUCAUAGAUGGACAGCCUGGUUUCCCUUCUCAGCAGUCCUGGCCUCCCCUUCUCUGUAUUCCUUGCCCCAGCUACGAUAUCCUCAUGGGAUUUCAGGAUGCCAGGUGCCAUCAAAGCAUGCUUUUCUCUUGCGGUCGCACUAGUGUGGAAUUCUCGGGUGUCAAGG
B2: ENSMUSG00000061578.913|Ksr2|118:122 (ssRNA)
RNA: GGGAGUUCUACAGUCCGACGAUCGCUUCGAUAUCCGCAUGCUACAGAGACAGAUUUCCCAGAAUCCCUGGGCCACUUCUCAAUUCUACCCAUGACAGACAUGUCCCAUCCAUGAGCCCAGAUAGUCAAAGACUUCAGCACAAGGGUGUUUAGAGUAGGCACACACGAAGUAUCAAUAAGGUUAUUGAGAUGAGGAUUUAGAAAGAUCCAUGUAUAAAAGGUCUAGAAGGAUGAAGAUCUAAAACAAGAAGACUGCAUGUUAACGCUCCUGCCACUGUUGCCCCUUCCUUUACCCUUGGCAGACCUCUUGCGGUCGCACUAGUGUGGAAUUCUCGGGUGUCAAGG
B3: ENSMUSG00000061578.39|Ksr2 (ssRNA)
RNA: GGGAGUUCUACAGUCCGACGAUCGCUUCGAUAUCCGCAUGCUAAGGGUCCCAUGUGUGGUGUGAAGGAGCCACAGACUGAGCACACCACCUCGGACUGUGGAGACCAAGACACAUGCCCAGUGGGCAGACUCAGACUCACACGCUGGACCAGUGUGUGCGCAUGUGUCUACACAUGGACAGGGCCAACUGCUAUCCUUCUGCCUGGACGAGCCAGCUGUGGAGUGUCCCAGCUGUGCUAUCCUGGAACACAGAACCAGGAUGGAACCAGAAACAAUACACCUGCUCCGUUGUCAAGGCUUCUACUCUUGCGGUCGCACUAGUGUGGAAUUCUCGGGUGUCAAGG
B4: ENSMUSG00000042529.381|Kcnj12 (ssRNA)
RNA: GGGAGUUCUACAGUCCGACGAUCGCUUCGAUAUCCGCAUGCUAUUUGGGUAAGGUGGGUUUCAUGCUCACCAACCUGAACUGGUCAGGCUGGAUGCUGGCCACAGACAUGAUCAGUCCGACUUGAGUCCCUGCCCUGCCCUGGUUAUGCAGGCUGUACGACGCAGUGUGCAUCAGUCUGAGGAGUCUGGUGGUAAGUAAGCCUCUGCAGCAGACCCUGUCGGAGGCCAUGGGGGCGUGUGUGUGUGUGUGUGUGUGUGUGUGUGUGUGUGUGUGUGUGUGUGUGUGUGAACAUGUGUGAGGGUCUCUUGCGGUCGCACUAGUGUGGAAUUCUCGGGUGUCAAGG
B5: ENSMUSG00000043670.121|Diras1 (ssRNA)
RNA: GGGAGUUCUACAGUCCGACGAUCGCUUCGAUAUCCGCAUGCUAUGUCUGCACACCAGGGUGGAUGGGCCCGAGGGCUGGGCCUCAGGCACCAGGCAAUAAACACAGGGCCUGCAGCAAUGCCCUGGCCACCCCGAGUACCACCUCUGGAAUAGCAGACGCCCACAGCACAAGCCCAGGACUGUCCCUUCAGGGGAGGCACACUGGAACCCUGAACUUGGAGUGUGGAGUGGCUGCCUGGACACUGCCCACCUGGACACCAGCCUUCUGCUGAGAUAGAGACCUUGGCACAGUGGCACCUCGACCUCUUGCGGUCGCACUAGUGUGGAAUUCUCGGGUGUCAAGG
B6: ENSMUSG00000042529.382|Kcnj12 (ssRNA)
RNA: GGGAGUUCUACAGUCCGACGAUCGCUUCGAUAUCCGCAUGCUAUAAGGUGGGUUUCAUGCUCACCAACCUGAACUGGUCAGGCUGGAUGCUGGCCACAGACAUGAUCAGUCCGACUUGAGUCCCUGCCCUGCCCUGGUUAUGCAGGCUGUACGACGCAGUGUGCAUCAGUCUGAGGAGUCUGGUGGUAAGUAAGCCUCUGCAGCAGACCCUGUCGGAGGCCAUGGGGGCGUGUGUGUGUGUGUGUGUGUGUGUGUGUGUGUGUGUGUGUGUGUGUGUGUGUGAACAUGUGUGAGGGUGUGGAGCUCUUGCGGUCGCACUAGUGUGGAAUUCUCGGGUGUCAAGG
B7: ENSMUSG00000042529.383|Kcnj12 (ssRNA)
RNA: GGGAGUUCUACAGUCCGACGAUCGCUUCGAUAUCCGCAUGCUAGGGUUUCAUGCUCACCAACCUGAACUGGUCAGGCUGGAUGCUGGCCACAGACAUGAUCAGUCCGACUUGAGUCCCUGCCCUGCCCUGGUUAUGCAGGCUGUACGACGCAGUGUGCAUCAGUCUGAGGAGUCUGGUGGUAAGUAAGCCUCUGCAGCAGACCCUGUCGGAGGCCAUGGGGGCGUGUGUGUGUGUGUGUGUGUGUGUGUGUGUGUGUGUGUGUGUGUGUGUGUGUGAACAUGUGUGAGGGUGUGGAGGUCCCACUCUUGCGGUCGCACUAGUGUGGAAUUCUCGGGUGUCAAGG
B8: ENSMUSG00000042529.385|Kcnj12 (ssRNA)
RNA: GGGAGUUCUACAGUCCGACGAUCGCUUCGAUAUCCGCAUGCUACACCAACCUGAACUGGUCAGGCUGGAUGCUGGCCACAGACAUGAUCAGUCCGACUUGAGUCCCUGCCCUGCCCUGGUUAUGCAGGCUGUACGACGCAGUGUGCAUCAGUCUGAGGAGUCUGGUGGUAAGUAAGCCUCUGCAGCAGACCCUGUCGGAGGCCAUGGGGGCGUGUGUGUGUGUGUGUGUGUGUGUGUGUGUGUGUGUGUGUGUGUGUGUGUGUGAACAUGUGUGAGGGUGUGGAGGUCCCAGGGUGUGUGUAUCUCUUGCGGUCGCACUAGUGUGGAAUUCUCGGGUGUCAAGG
B9: ENSMUSG00000043670.183|Diras1|29:33;126:130;160:164;174:183;189:196;229:233 (ssRNA)
RNA: GGGAGUUCUACAGUCCGACGAUCGCUUCGAUAUCCGCAUGCUAGACAGAAUCUGAGCCUCUUUGCUGGUCAACACAACUCUGGAGACUGUCCCCCAUGUCUGCCCUGAGUUACGGAGCCCCUGUGGUAUCUGCGAGACUGUCCAGGAGACUUGAGUGGCUCCUGGGCCACACACCCACCCAGAUGAGGGUGACUUAGAAUUCACACAUUAUGUGCCACACACACACGAUGGCACACACACUGUCUUGGGAUGGGGUGUUCUUGCACCACUUACACAUCUUAGUGAGACCACAGUGUAAGUGGCCUCUUGCGGUCGCACUAGUGUGGAAUUCUCGGGUGUCAAGG
B10: ENSMUSG00000042529.384|Kcnj12 (ssRNA)
RNA: GGGAGUUCUACAGUCCGACGAUCGCUUCGAUAUCCGCAUGCUACAUGCUCACCAACCUGAACUGGUCAGGCUGGAUGCUGGCCACAGACAUGAUCAGUCCGACUUGAGUCCCUGCCCUGCCCUGGUUAUGCAGGCUGUACGACGCAGUGUGCAUCAGUCUGAGGAGUCUGGUGGUAAGUAAGCCUCUGCAGCAGACCCUGUCGGAGGCCAUGGGGGCGUGUGUGUGUGUGUGUGUGUGUGUGUGUGUGUGUGUGUGUGUGUGUGUGUGUGAACAUGUGUGAGGGUGUGGAGGUCCCAGGGUGUCUCUUGCGGUCGCACUAGUGUGGAAUUCUCGGGUGUCAAGG
B11: ENSMUSG00000042529.380|Kcnj12 (ssRNA)
RNA: GGGAGUUCUACAGUCCGACGAUCGCUUCGAUAUCCGCAUGCUAUUUAAAUUUGGGUAAGGUGGGUUUCAUGCUCACCAACCUGAACUGGUCAGGCUGGAUGCUGGCCACAGACAUGAUCAGUCCGACUUGAGUCCCUGCCCUGCCCUGGUUAUGCAGGCUGUACGACGCAGUGUGCAUCAGUCUGAGGAGUCUGGUGGUAAGUAAGCCUCUGCAGCAGACCCUGUCGGAGGCCAUGGGGGCGUGUGUGUGUGUGUGUGUGUGUGUGUGUGUGUGUGUGUGUGUGUGUGUGUGUGAACAUGUGUCUCUUGCGGUCGCACUAGUGUGGAAUUCUCGGGUGUCAAGG
B12: ENSMUSG00000031028.210|Tub (ssRNA)
RNA: GGGAGUUCUACAGUCCGACGAUCGCUUCGAUAUCCGCAUGCUAAAUGUAUAAGGUUGGAAACCUUUCAGUAGGGAAUCAGGCAGUUCCCUGUUGAAAGUUGUCUGAGUUUUUGCACACCAUUCUGAUCUGAUGUGGCCUGUGCCUGGCUCCUCUAUGAGGACUUCGAGCUGUGCACAGACCUUAGCAGGACCACUGCACACUUUGUGUCUGUGUGACAGGCAGCCCAAGGGUUCUGGGGCUGGGCUUGGACACGCCCUCCAUUGGGAUGGCACCACUCAUCUGGUGGGCUUGGGAACUCCAAGCUCUUGCGGUCGCACUAGUGUGGAAUUCUCGGGUGUCAAGG
B13: ENSMUSG00000061578.23|Ksr2 (ssRNA)
RNA: GGGAGUUCUACAGUCCGACGAUCGCUUCGAUAUCCGCAUGCUAGUGAUGACGUCACAGAGGCUGUCCACACCUUCGACUUGUACCCCGUUACUCAGGCACGAUCAGGGACCACUCAACUAGGACCAAACUGGGCCAGAGAGGGUCCCAUGUGUGGUGUGAAGGAGCCACAGACUGAGCACACCACCUCGGACUGUGGAGACCAAGACACAUGCCCAGUGGGCAGACUCAGACUCACACGCUGGACCAGUGUGUGCGCAUGUGUCUACACAUGGACAGGGCCAACUGCUAUCCUUCUGCCUGGACUCUUGCGGUCGCACUAGUGUGGAAUUCUCGGGUGUCAAGG
B14: ENSMUSG00000061578.1090|Ksr2 (ssRNA)
RNA: GGGAGUUCUACAGUCCGACGAUCGCUUCGAUAUCCGCAUGCUAAGCAGCCAACCAUGAAAAUAGAGGUUUGUAAUGUACAGAAGGCUGGGGGAGCUUUCAGGGGUGUGGCCAGUUAUGUACAGAUGUGAAGCUGAGGUCUGAAGGAAAUGGAGGAAGUAGGAAGAUCAGACUGGUUGAAUUAGAAGUCUGUCACUCUAGGUGCUAAGUGACCUUGGACCCAGUCAGUUCUUGGAUUUCUGUUGUAGCCCAGGCUAGCCUCGAACCCUUGAUCCUCCUGUUCCUGGUAGAGAAACAGCCACUAACUCUUGCGGUCGCACUAGUGUGGAAUUCUCGGGUGUCAAGG

Over roughly 9,900 sequences, “r (bound/input frequency ratio)” has its median near 0.7; the highest 2% begin near 6.5. Only a selection was taken, and the highest values are over-represented in it overall.

The target in the assay is TDP-43 (Homo sapiens, UniProt Q13148 1-414). The assay is described as follows: RNA Bind-n-Seq with designed 260-mer pool; 25 mM Tris-HCl, 150 mM KCl, 3 mM MgCl2, BSA (printed 500 mg/mL), 20 units/mL SUPERase IN; pH not stated; 500 nM RNA pool, 1 h, 4 C; TDP-43 5, 50, 500 nM; high values mean tight binding. The note with it: protein: recombinant; tags: SBP (GST cleaved off with PreScission; pGEX-GST-SBP). The essentials: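 For each oligo, R gives binding as its mapped-read-normalized abundance after pulldown divided by its abundance in input. Bead-captured SBP-tagged TDP-43 (5, 50 or 500 nM) was incubated with 500 nM of an in vitro-transcribed 260-nt 3′ UTR oligo pool for 1 h at 4 °C in 25 mM Tris-HCl, 150 mM KCl, 3 mM MgCl2, BSA and SUPERase IN on streptavidin beads. Washed, biotin-eluted RNA was reverse transcribed, PCR-amplified and sequenced.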
Chain of TDP-43 (Q13148 whole entry): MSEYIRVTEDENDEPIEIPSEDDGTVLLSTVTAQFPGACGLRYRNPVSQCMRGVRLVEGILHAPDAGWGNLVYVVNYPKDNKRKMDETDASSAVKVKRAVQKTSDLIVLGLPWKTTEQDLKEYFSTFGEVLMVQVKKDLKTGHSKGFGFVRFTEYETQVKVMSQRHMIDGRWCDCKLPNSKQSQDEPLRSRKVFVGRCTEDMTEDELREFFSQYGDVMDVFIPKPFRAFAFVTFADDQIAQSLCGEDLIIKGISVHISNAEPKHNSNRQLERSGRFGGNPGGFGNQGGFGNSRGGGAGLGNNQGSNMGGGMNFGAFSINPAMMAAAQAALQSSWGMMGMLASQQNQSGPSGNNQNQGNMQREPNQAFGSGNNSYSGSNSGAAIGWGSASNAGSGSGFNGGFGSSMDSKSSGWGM
As for B1, the binding signal is 0.219 R (bound/input frequency ratio).
In the case of B2 it was 0.457 R (bound/input frequency ratio).
On to B3, for which the binding signal was 0.764 R (bound/input frequency ratio).
The same measure for B4: 6.18 R (bound/input frequency ratio).
In the case of B5 it was 0.914 R (bound/input frequency ratio); in that of B6, 6.14 R (bound/input frequency ratio).
The same measure for B7: 8.12 R (bound/input frequency ratio); for B8: 7.81 R (bound/input frequency ratio).
Turning to B9, the binding signal was 0.711 R (bound/input frequency ratio).
For B10, the binding signal was 7.66 R (bound/input frequency ratio).
As to B11, the binding signal is 7.35 R (bound/input frequency ratio).
The same measure for B12: 2.94 R (bound/input frequency ratio); for B13: 0.299 R (bound/input frequency ratio); for B14: 1.34 R (bound/input frequency ratio).

For the origin of these results see PMC12864922, “TDP-43 directly inhibits mRNA accumulation in neurites through modulation of mRNA stability”.
